Screens deposited in PubChem by National Center for Advancing Translational Sciences (NCATS).
FH mod – Identification of activators of human fumarate hydratase by quantitative high-throughput screening; actives 0.22% (n = 54,000); FH coupled MDH/diaphorase resazurin fluorescence, 15 min; Potency, µM (titrated, usually from 79.9 µM), hits mostly inhibitors; Fumarate hydratase, mitochondrial (Homo sapiens), P07954; AID 1347055, 2019; also: the screen sought activators but most active calls are inhibition curves; nearly all actives have a fitted effect of over 45% in size
GALC G270D act – A Novel Cell-Based Assay to Identify Small Molecules for B -Galactocerebrosidase | P54803 | Potency, µM (doses to about 57.5 µM), most hits filed as activators | 145M-Twi-hGALC-G270D cells (Twitcher mouse brain line with human GALC G270D), HMU-beta-Gal fluorescence, 48 h | actives 0.1% (n = 45,000); also: nearly all actives have a fitted effect of over 65% in size
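Fluorescence readout: HMU-β-gal cleavage by mutant GALC (0.1 mM final, citrate/phosphate pH 5.2 with 1 mg/mL taurocholate), stopped with carbonate/bicarbonate plus Triton X-100. Cells: murine Twitcher 145M-Twi expressing human G270D GALC; qHTS for activators.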
DRV1 agonist – qHTS for Agonists of Human Resolvin D1 Receptor DRV1; CHO-K1 GPR32 beta-arrestin PathHunter luminescence, 90 min; zero percent set by DMSO-only wells; Probable G-protein coupled receptor 32 (Homo sapiens), O75388; activation, % at 76.9 µM; actives 2.5% (n = 48,000); AID 1346428, 2018;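 active = activation of at least 60% and not above a set upper limit, about 1 call in 100 departs from these limits; inconclusive = activation of 40% to 60%, or above that upper limit; inactive = activation under 40%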
Target sequence (O75388 whole entry, looked up): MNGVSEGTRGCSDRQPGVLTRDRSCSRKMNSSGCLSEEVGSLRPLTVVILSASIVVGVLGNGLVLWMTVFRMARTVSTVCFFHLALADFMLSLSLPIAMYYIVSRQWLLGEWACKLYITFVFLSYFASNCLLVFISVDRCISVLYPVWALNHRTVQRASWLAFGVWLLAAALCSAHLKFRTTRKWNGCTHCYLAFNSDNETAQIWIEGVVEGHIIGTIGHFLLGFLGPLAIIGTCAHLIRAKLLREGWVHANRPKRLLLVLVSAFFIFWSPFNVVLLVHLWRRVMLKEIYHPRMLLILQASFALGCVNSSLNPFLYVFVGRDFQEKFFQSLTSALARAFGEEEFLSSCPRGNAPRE
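Engineered CHO-K1 line co-expressing GPR32-ProLink and EA-beta-arrestin. Compound treatment lasted 90 min at 37 °C. Luminescence was recorded after 1 h with substrate at ambient temperature, relative to DMSO basal wells.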
A number is an active result; . = inactive; ? = inconclusive; / = no result given. Most compounds without a hit are left out; they make up all but 2.6% or so of the library. Unless noted, calls follow the shape of the dose curve; as a rule, active = well fitted curve in the direction sought with a large enough effect; inconclusive = small, poorly fitted or top-dose-only effect, or another doubt; inactive = no such curve, though single readings can be large; an effect the other way counts as inactive or inconclusive.

SMILES	FH mod	GALC G270D act	DRV1 agonist
CN1CCc2cc3c(cc2C1C1OC(=O)c2c1ccc1c2OCO1)OCO3 (stereo not given)	.	/	/
ClC1=C(Cl)[C@]2(Cl)[C@@H]3[C@@H]4C[C@@H]([C@H]5O[C@@H]45)[C@@H]3[C@@]1(Cl)C2(Cl)Cl	.	.	113
C[C@]12C/C(=C/O)C(=O)C[C@@H]1CC[C@@H]1[C@@H]2CC[C@@]2(C)[C@H]1CC[C@]2(C)O	.	.	89
C[C@]12COC(=O)C[C@@H]1CC[C@@H]1[C@H]2CC[C@@]2(C)[C@H]1CC[C@]2(C)O	.	/	/
O=C1OC(c2ccc(O)c(S(=O)(=O)O)c2)(c2ccc(O)c(S(=O)(=O)O)c2)c2c(Br)c(Br)c(Br)c(Br)c21	28µM	.	.
CCCCN1[C@@H]2CC[C@H]1CC(OC(c1ccc(F)cc1)c1ccc(F)cc1)C2 (stereo not given in full)	.	/	/
CC(=O)O[C@H]1C(=O)[C@]2(C)C(O)C[C@H]3OC[C@@]3(OC(C)=O)[C@H]2[C@H](OC(=O)c2ccccc2)[C@]2(O)C[C@H](O)C(C)=C1C2(C)C (stereo not given in full)	.	/	/
COC[C@]12CN(C)C3C4[C@H](OC)[C@H]1C3(C(OC)C[C@H]2O)[C@H]1C[C@@]2(O)[C@H](OC(=O)c3ccccc3)[C@@H]1[C@]4(O)[C@@H](O)[C@@H]2OC (stereo not given in full)	.	/	/
c1cc2c(cc1C1OC[C@@H]3C(c4ccc5c(c4)OCO5)OC[C@H]13)OCO2 (stereo not given in full)	.	/	/
CC1(C)C(=O)N(c2ccc(C#N)c(C(F)(F)F)c2)C(=S)N1c1ccc(C(N)=O)c(F)c1	.	/	/
CN(N=O)c1cc(O)ccc1O	2.2µM	/	.
COc1ccc2c(c1OC)CN1CCc3cc4c(cc3C1C2)OCO4 (stereo not given)	?	.	68
